Data from PubChem BioAssay (NCATS).
Results filed as inconclusive are left out. The source made the active and inactive calls. Unless noted, calls come from the whole dose curve; as a rule, active = well fitted curve in either direction with a large enough effect (not every such curve was filed as active); inconclusive = small, poorly fitted or top-dose-only effect, or another doubt; inactive = flat fitted curve, though single readings scatter.

Key:
[1] = target: Lysosomal acid glucosylceramidase (Homo sapiens) (UniProt P04062); test: Glucocerebrosidase-p2 (AID 348; in the data active = potency below about 10 µM; note: potency is the fitted concentration of half-maximal effect); conditions: purified GBA, blue fluorogenic substrate, 40 min
Chain of Lysosomal acid glucosylceramidase (Homo sapiens) (P04062 whole entry, looked up): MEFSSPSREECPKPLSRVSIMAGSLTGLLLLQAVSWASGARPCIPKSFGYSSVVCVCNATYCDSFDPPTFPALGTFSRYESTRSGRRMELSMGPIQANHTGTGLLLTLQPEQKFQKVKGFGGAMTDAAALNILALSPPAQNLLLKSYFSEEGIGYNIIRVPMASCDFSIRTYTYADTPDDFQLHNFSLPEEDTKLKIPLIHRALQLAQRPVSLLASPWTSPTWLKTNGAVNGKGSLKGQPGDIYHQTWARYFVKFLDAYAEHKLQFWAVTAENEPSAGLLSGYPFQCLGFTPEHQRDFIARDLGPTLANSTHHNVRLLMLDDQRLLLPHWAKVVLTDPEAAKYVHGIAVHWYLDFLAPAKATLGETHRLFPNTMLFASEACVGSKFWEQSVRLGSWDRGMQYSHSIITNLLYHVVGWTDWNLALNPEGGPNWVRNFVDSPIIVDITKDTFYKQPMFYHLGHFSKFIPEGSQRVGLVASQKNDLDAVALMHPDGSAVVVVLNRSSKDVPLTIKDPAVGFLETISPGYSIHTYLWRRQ
In short: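 Compounds titrated from 0.6 nM upwards against 0.2 nM enzyme in pH 5.9 citric acid/KH2PO4, taurocholate, tween-20; blue fluorogenic substrate 80 uM, 40 min room temperature, stopped and read Ex 365/Em 440 for AC50.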

[2] = AP1 Signaling Pathway (AID 357); conditions: ME-180 AP-1-bla reporter, EGF-induced, beta-lactamase ratio, 5 h; at 7.69 µM (top of the series) unless noted;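 note: ME-180 reporter cells stimulated with EGF at its EC50 level; % is set by controls: 0 for no effect and ±100 for the full control effect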
In short: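 In this screen, ME-180 cells in Opti-MEM with 0.5% dialyzed FBS received EC50 EGF and compound titrations for 5 h. AP-1 reporter beta-lactamase was detected via CCF4 ratio, giving AC50 for positive and negative modulators.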

[3] = NFAT Signaling Pathway (AID 444); conditions: Jurkat NFAT-bla M1, carbachol, beta-lactamase ratio, 5 h; at 7.69 µM (top of the series) unless noted;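 note: carbachol stimulus at about its EC50 of 1 µM final; % is set by controls: 0 for no effect and ±100 for the full control effect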
In short: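 Jurkat cells with NFAT-driven β-lactamase reporter and co-expressed M1 receptor, stimulated with carbachol (final 1 uM, ~EC50), compound titration, 5 h at 37 °C. CCF4 loaded 1 h at RT; 460/530 nm ratio gave %activity and AC50.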

[4] = Stat Signaling Pathway (AID 446); conditions: ME-180 SIE beta-lactamase reporter, IL-6 stimulated, 5 h; at 7.69 µM (top of the series) unless noted;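 note: ME-180 cervical cancer cells given 40 pM IL-6 alongside compound; SIE-controlled beta-lactamase reporter measured as 460/530 nm FRET emission ratio; % is set by controls: 0 for no effect and ±100 for the full control effect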
In short: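 ME-180 cells carrying a SIE-driven beta-lactamase reporter are stimulated with 40 pM IL-6 for 5 h at 37C in the presence of compound. The 460/530 nm FRET substrate ratio is read after 2.5 h at RT. Data are normalised to 300 pM IL-6 and to 125 nM JAK inhibitor controls.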

[5] = target: Glucocorticoid receptor (Homo sapiens) (UniProt P04150); test: GR-EFC Redistribution (AID 451; calls by dose curve; note: potency is the fitted concentration of half-maximal effect); conditions: CHO-K1 GR-EFC translocation, beta-gal luminescence, 2 h
Chain of Glucocorticoid receptor (Homo sapiens) (P04150 whole entry, looked up, the tested form may be a part): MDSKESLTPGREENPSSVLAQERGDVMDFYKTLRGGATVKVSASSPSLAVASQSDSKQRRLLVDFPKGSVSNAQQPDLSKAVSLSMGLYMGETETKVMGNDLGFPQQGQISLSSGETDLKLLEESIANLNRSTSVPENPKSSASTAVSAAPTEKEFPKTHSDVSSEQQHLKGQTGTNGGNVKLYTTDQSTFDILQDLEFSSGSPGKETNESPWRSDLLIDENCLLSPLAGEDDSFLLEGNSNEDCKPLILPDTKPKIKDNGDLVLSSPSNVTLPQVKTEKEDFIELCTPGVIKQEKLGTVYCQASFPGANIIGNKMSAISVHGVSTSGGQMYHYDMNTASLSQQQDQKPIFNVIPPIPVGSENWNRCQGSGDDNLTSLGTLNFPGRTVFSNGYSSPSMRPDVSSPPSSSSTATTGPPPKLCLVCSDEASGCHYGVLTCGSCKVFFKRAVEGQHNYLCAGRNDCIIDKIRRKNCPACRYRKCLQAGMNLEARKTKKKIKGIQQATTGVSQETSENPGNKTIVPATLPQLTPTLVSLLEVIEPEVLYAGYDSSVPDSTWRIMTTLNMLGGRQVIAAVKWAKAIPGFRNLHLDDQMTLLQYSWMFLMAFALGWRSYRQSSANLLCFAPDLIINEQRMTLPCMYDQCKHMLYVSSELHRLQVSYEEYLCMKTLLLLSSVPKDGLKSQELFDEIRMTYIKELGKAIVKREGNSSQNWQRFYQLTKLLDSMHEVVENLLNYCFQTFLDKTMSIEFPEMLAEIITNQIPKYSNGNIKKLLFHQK
In short: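 CHO-K1 cells expressing nuclear EA and GR-ED fragments of b-gal; compounds titrated up to 46 uM final, 2 h at 37 C. GR nuclear translocation read as complemented b-gal luminescence after 1 h RT detection.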

[6] = target: Mitogen-activated protein kinase 10 (Mus musculus) (UniProt Q61831); test: JNK3 AlphaScreen Assay (AID 530); conditions: JNK3 lysate, c-Jun phosphorylation; series mostly up to 57.1 µM;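 note: kinase came from lysate of stimulated human HepG2 cells; signal reports phosphorylation of biotinylated GST-cJun 1-79 at Ser73 with 10 µM ATP; % is set by controls: 0 for no effect and ±100 for the full control effect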
In short: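 qHTS format: compounds tested as titrations against IL-1beta/TNF-alpha-activated HepG2 lysate JNK3 with biotin-GST-cJun substrate and 10 uM ATP at room temperature. Loss of anti-phospho-cJun AlphaScreen signal indicates inhibition.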

[7] = target: 3',5'-cyclic-AMP phosphodiesterase 4B (Homo sapiens) (UniProt Q07343); test: qHTS Assay for Inhibitors of PDE-IV (AID 607; active = well fitted activation curve with a large enough effect in the main read-out, with a control signal flat, not every such curve was filed as active; note: % of control where 0% means no effect); conditions: HEK293 ACTOne CNG channel cells, membrane potential fluorescence; series mostly up to 22.9 µM
Chain of 3',5'-cyclic-AMP phosphodiesterase 4B (Homo sapiens) (Q07343 whole entry, looked up): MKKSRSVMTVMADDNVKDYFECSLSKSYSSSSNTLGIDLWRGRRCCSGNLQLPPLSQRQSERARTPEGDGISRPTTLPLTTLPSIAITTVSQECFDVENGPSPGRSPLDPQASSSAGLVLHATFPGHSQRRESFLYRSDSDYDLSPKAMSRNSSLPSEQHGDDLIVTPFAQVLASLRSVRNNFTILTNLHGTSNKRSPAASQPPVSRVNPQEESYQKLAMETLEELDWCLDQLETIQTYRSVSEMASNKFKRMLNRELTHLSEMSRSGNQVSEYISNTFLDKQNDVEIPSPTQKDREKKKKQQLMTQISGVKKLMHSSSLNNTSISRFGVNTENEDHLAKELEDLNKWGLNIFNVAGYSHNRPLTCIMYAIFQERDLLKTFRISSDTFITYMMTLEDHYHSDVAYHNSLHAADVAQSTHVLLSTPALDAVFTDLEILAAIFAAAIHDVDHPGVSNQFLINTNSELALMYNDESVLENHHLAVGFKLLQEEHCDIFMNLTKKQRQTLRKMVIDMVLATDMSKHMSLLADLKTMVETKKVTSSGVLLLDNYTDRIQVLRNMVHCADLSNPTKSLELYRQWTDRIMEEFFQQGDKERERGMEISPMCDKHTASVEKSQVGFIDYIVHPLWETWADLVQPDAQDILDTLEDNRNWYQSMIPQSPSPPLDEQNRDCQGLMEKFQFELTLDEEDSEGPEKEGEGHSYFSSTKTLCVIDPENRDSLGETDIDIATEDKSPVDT
In short: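 HEK293 ACTOne cells with CNG channel (1000/well), endogenous PDE4; membrane potential dye, compounds up to 22.9 uM final. Fluorescence Ex 535/Em 590; RO 20-1724 (100 uM final) as reference.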

[8] = qHTS Assay for Lipid Storage Modulators (AID 1519; calls by dose curve); conditions: Drosophila S3 cells, BODIPY lipid droplet/cell ratio, laser cytometry, cells loaded with oleic acid; for activity change, negative = inhibition: at 57.5 µM (top of the series)
In short: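 Cells seeded at 5,000 per well were treated with compounds over a concentration series and loaded with oleic acid (400 uM, as added). Lipid droplet fluorescence (488 nm excitation, 500-530 nm channel) was read by laser-scanning cytometry and normalized to 20 uM Triacsin C.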

[9] = Primary qHTS for small molecule stabilizers of the endoplasmic reticulum resident proteome: Secreted ER Calcium Modulated Protein (SERCaMP) assay (AID 1508630; active = well fitted curve in the direction sought with a large enough effect; an effect the other way counts as inactive or inconclusive; note: % is set by controls: 0 for no effect and ±100 for the full control effect); conditions: SH-SY5Y GLuc-SERCaMP (Gaussia luciferase released on ER calcium loss) secretion, thapsigargin, luminescence; series mostly up to 38.4 µM
In short: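 GLuc-SERCaMP-expressing SH-SY5Y cells, pretreated 16 h with compound, are challenged with thapsigargin to empty ER calcium stores; after 4 h, coelenterazine is added directly to the medium and luminescence is imaged.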

[10] = target: Cytochrome P450 1A2 (Homo sapiens) (UniProt P05177); test: p450-cyp1a2 (AID 410; calls by dose curve; note: potency is the fitted concentration of half-maximal effect); conditions: recombinant CYP1A2, luciferin-ME demethylation, luminescence; series mostly up to 57 µM
Chain of Cytochrome P450 1A2 (Homo sapiens) (P05177 whole entry, looked up): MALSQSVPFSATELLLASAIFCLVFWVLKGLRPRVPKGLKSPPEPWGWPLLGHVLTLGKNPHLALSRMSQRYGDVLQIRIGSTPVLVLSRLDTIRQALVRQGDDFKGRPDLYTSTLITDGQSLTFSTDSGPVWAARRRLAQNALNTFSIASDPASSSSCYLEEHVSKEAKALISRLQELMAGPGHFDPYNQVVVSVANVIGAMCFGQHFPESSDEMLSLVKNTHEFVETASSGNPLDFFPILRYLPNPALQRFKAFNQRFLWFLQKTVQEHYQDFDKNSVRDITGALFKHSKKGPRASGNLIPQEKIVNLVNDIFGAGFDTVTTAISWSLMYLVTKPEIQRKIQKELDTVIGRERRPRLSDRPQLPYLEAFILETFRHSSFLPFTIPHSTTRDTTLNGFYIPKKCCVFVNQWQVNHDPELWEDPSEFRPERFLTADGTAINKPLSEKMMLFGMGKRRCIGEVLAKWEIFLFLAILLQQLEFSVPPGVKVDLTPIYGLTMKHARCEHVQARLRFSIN
In short: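 Human CYP1A2 (20nM) demethylated Luciferin-ME at its Km (100uM) in 100mM KPO4. After 10 min compound preincubation, NADPH regeneration ran the reaction 60 min at room temperature. Luciferin was read by luminescence, normalized to 57 uM furafylline.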

[11] = target: Glucocorticoid receptor (Homo sapiens) (UniProt P04150); test: GR-GFP Redistribution (AID 450;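 active = compounds whose dose series gives a full or clear partial fitted curve of increased nuclear translocation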; note: potency is the fitted concentration of half-maximal effect); conditions: U2OS GR-GFP nuclear translocation, laser cytometry, 2 h
[12] = target: Cytochrome P450 3A4 (Homo sapiens) (UniProt P08684); test: qHTS Assay for Activators of Cytochrome P450 3A4 (AID 885; active = well fitted curve in the direction sought with a large enough effect; an effect the other way counts as inactive or inconclusive; note: nearly all actives have a fitted effect of over 65% in size); conditions: recombinant CYP3A4, Luciferin-PPXE luminescence, 60 min; series mostly up to 57.1 µM
Chain of Cytochrome P450 3A4 (Homo sapiens) (P08684 whole entry, looked up): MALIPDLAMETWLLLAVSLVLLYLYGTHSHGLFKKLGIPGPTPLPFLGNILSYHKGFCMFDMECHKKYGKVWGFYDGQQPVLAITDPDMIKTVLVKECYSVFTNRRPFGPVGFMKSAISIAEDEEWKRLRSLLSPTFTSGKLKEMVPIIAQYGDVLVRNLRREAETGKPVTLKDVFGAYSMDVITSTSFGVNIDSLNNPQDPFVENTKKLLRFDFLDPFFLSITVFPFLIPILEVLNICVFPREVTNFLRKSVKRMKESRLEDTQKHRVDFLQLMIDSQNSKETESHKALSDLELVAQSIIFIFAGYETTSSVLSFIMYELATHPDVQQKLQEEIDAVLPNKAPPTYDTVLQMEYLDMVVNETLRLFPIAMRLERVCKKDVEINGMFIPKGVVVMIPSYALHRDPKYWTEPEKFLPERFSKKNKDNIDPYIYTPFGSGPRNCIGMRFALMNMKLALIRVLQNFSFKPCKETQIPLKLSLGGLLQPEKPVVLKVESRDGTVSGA
In short: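 Human CYP3A4 (20 nM) with Luciferin-PPXE at 25 uM (its KM) in 200 mM KPO4; 10 min compound preincubation, then NADPH regeneration and 60 min reaction at RT. Luciferin read by luminescence; normalized to 57 uM ketoconazole full inhibition.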

[13] = target: Cytochrome P450 2C19 (Homo sapiens) (UniProt P33261); test: qHTS Assay for Inhibitors and Substrates of Cytochrome P450 2C19 (AID 899; active = well fitted curve in the direction sought with a large enough effect; an effect the other way counts as inactive or inconclusive; note: potency is the fitted concentration of half-maximal effect; nearly all actives have a fitted effect of over 60% in size); conditions: recombinant CYP2C19, luciferin-H EGE luminescence; series mostly up to 57.1 µM
Chain of Cytochrome P450 2C19 (Homo sapiens) (P33261 whole entry, looked up): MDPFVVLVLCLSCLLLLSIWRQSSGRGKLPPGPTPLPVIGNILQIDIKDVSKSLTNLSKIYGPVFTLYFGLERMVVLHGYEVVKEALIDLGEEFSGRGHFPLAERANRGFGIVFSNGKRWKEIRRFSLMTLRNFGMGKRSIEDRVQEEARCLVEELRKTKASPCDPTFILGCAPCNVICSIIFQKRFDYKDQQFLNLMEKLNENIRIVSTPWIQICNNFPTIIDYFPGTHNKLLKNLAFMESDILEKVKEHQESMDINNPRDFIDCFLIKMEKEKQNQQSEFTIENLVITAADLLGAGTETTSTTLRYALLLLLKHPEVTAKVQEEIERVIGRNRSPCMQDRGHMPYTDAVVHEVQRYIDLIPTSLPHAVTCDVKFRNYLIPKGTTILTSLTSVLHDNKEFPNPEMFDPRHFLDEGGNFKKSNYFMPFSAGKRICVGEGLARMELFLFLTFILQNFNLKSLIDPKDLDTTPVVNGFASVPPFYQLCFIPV
In short: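 Luminescent read-out of luciferin formed from Luciferin-H EGE (10uM, equal to KM). Enzyme 5nM in 50mM KPO4; compound added, 10 min at 37C, then NADPH regenerating system for 60 min at 37C. Full inhibition defined by 57uM ketoconazole.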

[14] = Confirmation and Secondary Assay for Modulators of Hemoglobin Beta Chain Splicing at IVS2 654 locus (AID 910; active = well fitted curve in the direction sought with a large enough effect; an effect the other way counts as inactive or inconclusive;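 note: HeLa cells stably carrying EGFP split by mutant beta-globin IVS2-654 intron; % of control where 0% means no effect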); conditions: HeLa EGFP-654 splicing reporter, GFP fluorescence, 48 h; series mostly up to 38.3 µM
In short: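 HeLa cells stably expressing EGFP interrupted by β-globin IVS2-654 intron, seeded overnight in Opti-MEM/2% FCS, then treated 2 days at 37 °C. Restored splicing read as total peak GFP intensity per well by laser scanning cytometry (488 nm excitation, 500–520 nm emission); 500 nM antisense PNA as control.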

[15] = Confirmation and Secondary Assay for Modulators of Hemoglobin Beta Chain Splicing at IVS2 705 locus (AID 930; active = well fitted curve in the direction sought with a large enough effect; an effect the other way counts as inactive or inconclusive;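 note: HeLa cells stably expressing the EGFP-705 splicing reporter; GFP fluorescence per well restored by corrected splicing of the IVS2-705 intron in EGFP; % of control where 0% means no effect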); conditions: HeLa EGFP-705 splicing reporter, GFP fluorescence, 48 h; series mostly up to 38.3 µM
In short: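 HeLa IVS2-705 EGFP reporter cells, 500/well, compound 2 d at 37C; correct splicing yields fluorescent EGFP. Control: 500 nM antisense PNA. Read-out: total peak GFP intensity.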

[16] = target: Ubiquitin carboxyl-terminal hydrolase 1 (Homo sapiens) (UniProt O94782); test: Inhibitors of USP1/UAF1: Pilot qHTS (AID 504865; active = well fitted curve in the direction sought with a large enough effect; an effect the other way counts as inactive or inconclusive;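 note: rhodamine fluorescence freed from ubiquitin-rhodamine substrate followed over time; top concentration of the series differs between compounds; % is set by controls: 0 for no effect and ±100 for the full control effect; nearly all actives have a fitted effect of over 35% in size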); conditions: purified USP1/UAF1, Ub-rhodamine cleavage fluorescence; series mostly up to 54.9 µM
Chain of Ubiquitin carboxyl-terminal hydrolase 1 (Homo sapiens) (O94782 whole entry, looked up): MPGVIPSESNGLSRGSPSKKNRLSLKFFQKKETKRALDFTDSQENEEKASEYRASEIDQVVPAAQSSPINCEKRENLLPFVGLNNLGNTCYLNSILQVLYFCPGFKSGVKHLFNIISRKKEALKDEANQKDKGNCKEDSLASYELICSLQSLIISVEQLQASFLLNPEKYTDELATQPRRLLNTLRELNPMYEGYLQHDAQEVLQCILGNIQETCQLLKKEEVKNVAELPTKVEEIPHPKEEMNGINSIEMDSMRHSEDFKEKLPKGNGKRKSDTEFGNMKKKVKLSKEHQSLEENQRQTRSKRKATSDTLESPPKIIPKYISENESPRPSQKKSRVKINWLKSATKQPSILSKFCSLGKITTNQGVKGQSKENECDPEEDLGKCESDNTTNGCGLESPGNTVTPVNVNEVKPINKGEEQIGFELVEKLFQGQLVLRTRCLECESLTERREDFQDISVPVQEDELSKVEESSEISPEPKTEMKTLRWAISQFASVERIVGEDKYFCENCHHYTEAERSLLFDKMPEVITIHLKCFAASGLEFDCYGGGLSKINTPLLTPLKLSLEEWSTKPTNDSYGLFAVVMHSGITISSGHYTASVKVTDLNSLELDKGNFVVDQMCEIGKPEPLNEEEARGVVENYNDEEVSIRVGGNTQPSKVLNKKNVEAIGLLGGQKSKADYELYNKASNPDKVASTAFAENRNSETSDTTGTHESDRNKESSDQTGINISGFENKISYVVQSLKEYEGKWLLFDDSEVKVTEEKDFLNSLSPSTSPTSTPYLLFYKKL
In short: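 Kinetic fluorescence assay: 1nM USP1/UAF1, 15 min compound preincubation, then 150nM Ub-Rho; 480/540 nm.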

[17] = qHTS Assay for Identification of Small Molecule Agonists for Hypoxia Response Element Signaling Pathway (AID 914; active = well fitted activation curve with a large enough effect in the signal ratio, with a control signal flat, not every such curve was filed as active; the % refers to the signal ratio; note: potency is the fitted concentration of half-maximal effect); conditions: ME-180 (cervical carcinoma) HRE-bla reporter, beta-lactamase ratio, CoCl2, 17 h; activation: stronger effect = higher value
In short: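 HRE-bla ME-180 assay for agonist-like enhancement of an EC50 CoCl2 stimulus: 17 h at 37 degrees Celsius, CCF4 for 2.5 h, ratiometric 460/530 nm signal converted to %Activity and fitted to AC50.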

[18] = measured here: cell count channel max response
[19] = measured here: lipid channel max response

| SMILES | Potency [1] | activity change, negative = inhibition [2] | activity change, negative = inhibition [3] | activity, negative = inhibition [4] | Potency [5] | Potency [6] | Potency [7] | activity change, negative = inhibition [8] | max response [8, 18] [%] | max response [8, 19] [%] | outcome [9] | Potency [10] | Potency [11] | Potency [12] | Potency [13] | Potency [14] | outcome [15] | Potency [16] | Potency [17] |
| --- | --- | --- | --- | --- | --- | --- | --- | --- | --- | --- | --- | --- | --- | --- | --- | --- | --- | --- | --- |
| O=C(c1ccncc1)N1CCC[C@@]2(CCN(c3ccncc3)C2)C1 | > 11.4 µM (inactive) | -13.7% (inactive) | -14.9% (inactive) | -3.85% (inactive) | > 46 µM (inactive) | inactive | inactive | 3.8% (inactive) | 9.21 | 15 | inactive | – | – | – | – | – | – | – | – |
| Cc1noc(C)c1-c1ccc2ncnc(NCc3ccccc3)c2c1 | > 11.4 µM (inactive) | 21.4% (inactive) | – | – | > 46 µM (inactive) | inactive | – | -0.127% (inactive) | -0.875 | -2.04 | inactive | 3.16 µM (active) | > 46 µM (inactive) | inactive | 7.94 µM (active) | inactive | inactive | – | – |
| Cc1ccccc1-c1cncnc1NC1CCNCC1 | > 11.4 µM (inactive) | 11.7% (inactive) | -1.26% (inactive) | 20.9% (inactive) | > 46 µM (inactive) | inactive | inactive | 3.19% (inactive) | 12.9 | 16 | inactive | – | > 46 µM (inactive) | inactive | – | inactive | inactive | inactive | – |
| COc1ccc(-n2c(=O)cnc3cnc(Nc4ccccc4)nc32)cc1 | > 11.4 µM (inactive) | -13.4% (inactive) | 5.4% (inactive) | -1.48% (inactive) | > 46 µM (inactive) | inactive | – | 7.14% (inactive) | 8.28 | 18.1 | inactive | – | > 9.22 µM (inactive) | – | – | – | – | – | – |
| O=C(c1csnn1)N1CCC2(CC1)CN(c1ncccn1)C2 | > 11.4 µM (inactive) | 13.2% (inactive) | 16.9% (inactive) | 1.44% (inactive) | > 46 µM (inactive) | inactive | inactive | 0.698% (inactive) | -0.721 | 1.07 | inactive | – | – | – | – | – | – | – | – |
| Cc1ccccc1-c1cc(-n2ccnc2)ncn1 | > 11.4 µM (inactive) | -7.76% (inactive) | -6.87% (inactive) | 15.7% (inactive) | > 46 µM (inactive) | inactive | inactive | 9.66% (inactive) | 7.52 | 17.5 | inactive | – | > 46 µM (inactive) | – | – | inactive | inactive | inactive | – |
| COCC(=O)N1CCC[C@@]2(CCN(c3ccccn3)C2)C1 | > 11.4 µM (inactive) | -4.6% (inactive) | -11.3% (inactive) | -4.62% (inactive) | > 46 µM (inactive) | inactive | inactive | 2.24% (inactive) | -4.94 | -1.36 | inactive | – | – | – | – | – | – | – | – |
| Cc1ccccc1-c1cc(Nc2ccc(F)cc2)ncn1 | > 11.4 µM (inactive) | -11.7% (inactive) | 6.17% (inactive) | -0.99% (inactive) | > 46 µM (inactive) | inactive | – | 9.27% (inactive) | -1.72 | 7.96 | inactive | – | > 46 µM (inactive) | inactive | 0.631 µM (active) | – | inactive | – | – |
| Cc1noc(C)c1C(=O)N1CCC[C@@]2(CCN(C(c3ccccc3)c3ccccc3)C2)C1 | > 11.4 µM (inactive) | -7.96% (inactive) | -12.7% (inactive) | -6.89% (inactive) | > 46 µM (inactive) | inactive | inactive | 2.35% (inactive) | 12.4 | 16.6 | inactive | – | – | – | – | – | – | – | – |
| COCCn1c(=O)c(-c2cn(C)c3ccccc23)nc2cnc(Oc3ccc(OC)cc3)nc21 | > 11.4 µM (inactive) | 14.1% (inactive) | – | – | > 46 µM (inactive) | – | inactive | -11.5% (inactive) | 2.76 | -6.23 | inactive | 2.51 µM (active) | > 46 µM (inactive) | inactive | – | – | – | – | 3.16 µM (active) |
| COc1ccc(C(=O)N2CCC3(CC2)CN(c2ncccn2)C3)cc1 | > 11.4 µM (inactive) | -9.3% (inactive) | 13.7% (inactive) | -24.2% (inactive) | > 46 µM (inactive) | inactive | inactive | 1.87% (inactive) | 12.3 | 16.8 | inactive | – | – | – | – | – | – | – | – |
| CS(=O)(=O)N1CCC2(CC1)CN(Cc1ccccc1)C2 | > 11.4 µM (inactive) | -4.28% (inactive) | -8.71% (inactive) | -7.57% (inactive) | > 46 µM (inactive) | inactive | inactive | 3.83% (inactive) | 6.73 | 15 | inactive | – | – | – | – | – | – | – | – |
| Cc1cnc(CNc2ccnc(-c3ccc(C(=O)N(C)C)cc3)n2)cn1 | > 11.4 µM (inactive) | 9.07% (inactive) | 1.49% (inactive) | 0.405% (inactive) | > 46 µM (inactive) | inactive | inactive | 9.3% (inactive) | 6.03 | 15.8 | inactive | – | > 46 µM (inactive) | – | – | inactive | inactive | inactive | – |
